# Test results from ChEMBL document CHEMBL2218924, “A broad activity screen in support of a chemogenomic map for kinase signalling research and drug discovery” (Biochem J, 2013).
# Molecular target: T1, Tyrosine-protein kinase TXK (Homo sapiens) (UniProt P42681)
# T1 sequence (whole entry): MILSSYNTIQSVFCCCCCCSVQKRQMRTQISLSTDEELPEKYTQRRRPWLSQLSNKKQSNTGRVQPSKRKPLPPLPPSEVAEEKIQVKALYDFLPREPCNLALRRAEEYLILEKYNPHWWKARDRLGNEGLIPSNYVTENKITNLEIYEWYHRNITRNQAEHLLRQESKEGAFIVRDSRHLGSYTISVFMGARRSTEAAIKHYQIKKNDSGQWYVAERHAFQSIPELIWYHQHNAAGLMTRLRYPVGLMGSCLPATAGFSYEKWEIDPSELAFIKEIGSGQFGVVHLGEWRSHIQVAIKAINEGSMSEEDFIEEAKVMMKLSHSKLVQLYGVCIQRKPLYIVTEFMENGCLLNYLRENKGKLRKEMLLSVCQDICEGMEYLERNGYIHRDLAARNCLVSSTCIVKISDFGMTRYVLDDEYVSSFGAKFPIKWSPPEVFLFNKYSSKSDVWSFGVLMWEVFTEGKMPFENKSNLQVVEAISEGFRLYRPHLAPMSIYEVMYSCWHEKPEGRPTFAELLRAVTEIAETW
# Conditions: at 10 µM
row,SMILES,residual activity
1,O=Nc1c(-c2c(O)[nH]c3ccccc23)[nH]c2ccccc12,11%
2,COc1cc2ncc(-c3ccccc3)nc2cc1OC,73%
3,Cc1cc(Nc2nc(-c3ccccc3)nc3ccccc23)n[nH]1,2%
4,Cc1cncc2cccc(S(=O)(=O)N3CCCN(C(=O)CN)C[C@H]3C)c12,91%
5,COc1cc2ncnc(N3CCN(C(=O)Nc4ccc(Oc5ccccc5)cc4)CC3)c2cc1OC,119%
6,N#Cc1cnc2cnc(NCc3cccnc3)cc2c1Nc1ccc(F)c(Cl)c1,69%
7,O=C1Nc2ccccc2/C1=C1/Nc2ccccc2/C1=N\OCCC(O)CO (stereo not drawn),3%
8,Oc1c2ccccc2c2c3c(cccc13)N=N2,23%
9,COc1cccc(-c2cc(=O)c3ccccc3o2)c1N,73%
10,Cc1cccc(-c2[nH]c(C(C)(C)C)nc2-c2ccc3c(c2)OCO3)n1,98%
11,CNc1cc2c(Nc3cccc(Br)c3)ncnc2cn1,64%
12,O=[N+]([O-])c1ccc(-c2nc(-c3ccc(F)cc3)c(-c3ccncc3)[nH]2)cc1,66%
13,O=C(O)c1ccc2c3c1cccc3c(=O)n1c3ccccc3nc21,60%
14,Cn1nc2c3c(cccc31)C(=O)c1ccccc1-2,61%
15,CCN(CC)C(=O)c1ccc(Nc2nc(OCC3CCCCC3)c3nc[nH]c3n2)cc1,5%
16,CO[C@H]1C[C@@H]2CC[C@@H](C)[C@@](O)(O2)C(=O)C(=O)N2CCCC[C@H]2C(=O)O[C@H]([C@H](C)C[C@@H]2CC[C@@H](O)[C@H](OC)C2)CC(=O)[C@H](C)/C=C(\C)[C@@H](O)[C@@H](OC)C(=O)[C@H](C)C[C@H](C)/C=C/C=C/C=C/1C,111%
17,COc1cc2ncnc(Nc3ccc(O)c(Br)c3)c2cc1OC,46%
18,COc1cc2ncnc(Nc3ccc(NC(=O)c4ccccc4)cc3)c2cc1OC,82%

row,SMILES,residual activity
1,O=C(Nc1cccc(Nc2cc(Nc3cccc(C(F)(F)F)c3)ncn2)c1)C1CC1,69%
2,O=C1NC(=O)/C(=C/c2ccc3c(c2)OC(F)(F)O3)S1,104%
3,O=C1c2ccccc2-[n+]2ccc3c([nH]c4ccccc43)c21,75%
4,Ic1cccc(CSc2nnc(-c3ccncc3)o2)c1,81%
5,CCN(CC)CCCCN1c2ccccc2Oc2ccc(Cl)cc21,81%
6,CO[C@H]1[C@@H](OC)C[C@H](C)[C@@H](OC)C2=CC(=O)C=C(NC(=O)/C(C)=C/C=C/[C@H](OC)[C@@H](OC(N)=O)/C(C)=C/[C@@H]1C)C2=O,103%
7,c1ccc(-c2n[nH]c3c2oc2ccccc23)cc1,73%
8,C[C@@H](N)[C@H]1CC[C@H](C(=O)Nc2ccncc2)CC1,94%
9,N#CC(C#N)=C(N)/C(C#N)=C/c1ccc(O)cc1,67%
10,O=C1Nc2ccc(Br)cc2/C1=C\c1cc2c([nH]1)CCCC2,76%
11,CO[C@@H]1[C@H](N(C)C(=O)c2ccccc2)C[C@H]2O[C@]1(C)n1c3ccccc3c3c4c(c5c6ccccc6n2c5c31)C(=O)NC4,69%
12,c1ccc(-c2n[nH]cc2-c2ccnc3ccccc23)nc1,64%
13,CC(=O)O/N=C1\C(=C2\C(=O)Nc3cc(Br)ccc32)Nc2ccccc21,19%
14,CN(C)CCCn1cc(C2=C(c3c[nH]c4ccccc34)C(=O)NC2=O)c2ccccc21,79%
15,Nc1cccc(-c2cc3c(Oc4cccc(O)c4)ncnc3[nH]2)c1,3%
16,CC(C)n1cnc2c(NCc3ccccc3)nc(NCCCO)nc21,74%
17,CC(C)n1cnc2/c(=N/c3cccc(Cl)c3)nc(NCCO)[nH]c21,37%

# Molecular target: T2, Serine/threonine-protein kinase ULK2 (Homo sapiens) (UniProt Q8IYT8)
# T2 sequence (whole entry): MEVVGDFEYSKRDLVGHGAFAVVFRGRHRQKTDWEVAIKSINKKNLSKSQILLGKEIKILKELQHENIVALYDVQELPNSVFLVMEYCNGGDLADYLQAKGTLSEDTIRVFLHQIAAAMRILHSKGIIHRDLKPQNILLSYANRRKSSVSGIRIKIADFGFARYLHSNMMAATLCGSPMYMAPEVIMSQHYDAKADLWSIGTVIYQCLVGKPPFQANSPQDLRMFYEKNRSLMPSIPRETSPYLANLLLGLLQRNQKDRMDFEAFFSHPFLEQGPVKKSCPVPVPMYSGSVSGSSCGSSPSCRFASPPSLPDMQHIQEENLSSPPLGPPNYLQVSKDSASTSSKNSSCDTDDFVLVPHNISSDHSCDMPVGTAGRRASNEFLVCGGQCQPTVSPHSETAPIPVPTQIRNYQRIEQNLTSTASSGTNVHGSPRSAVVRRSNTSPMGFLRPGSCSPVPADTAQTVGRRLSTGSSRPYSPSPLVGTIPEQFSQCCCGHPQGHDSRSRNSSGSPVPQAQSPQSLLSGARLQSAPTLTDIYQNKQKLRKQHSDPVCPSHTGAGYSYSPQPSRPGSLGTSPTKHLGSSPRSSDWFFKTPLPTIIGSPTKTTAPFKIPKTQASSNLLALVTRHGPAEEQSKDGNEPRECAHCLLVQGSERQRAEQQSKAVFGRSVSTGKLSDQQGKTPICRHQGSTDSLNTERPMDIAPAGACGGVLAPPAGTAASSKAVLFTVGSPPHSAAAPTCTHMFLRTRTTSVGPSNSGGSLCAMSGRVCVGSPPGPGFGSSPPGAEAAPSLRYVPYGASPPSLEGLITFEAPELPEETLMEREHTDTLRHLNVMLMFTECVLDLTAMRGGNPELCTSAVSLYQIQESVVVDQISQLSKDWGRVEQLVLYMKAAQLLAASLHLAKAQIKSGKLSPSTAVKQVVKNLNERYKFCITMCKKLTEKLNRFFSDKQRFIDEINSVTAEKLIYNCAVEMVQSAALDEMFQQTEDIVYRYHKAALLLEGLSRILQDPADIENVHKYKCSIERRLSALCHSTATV
# Conditions: at 1 µM
row,SMILES,residual activity
1,O=Nc1c(-c2c(O)[nH]c3ccccc23)[nH]c2ccccc12,93%
2,Cc1cncc2cccc(S(=O)(=O)N3CCCN(C(=O)CN)C[C@H]3C)c12,93%
3,COc1cc2ncnc(N3CCN(C(=O)Nc4ccc(Oc5ccccc5)cc4)CC3)c2cc1OC,100%
4,O=C1Nc2ccccc2/C1=C1/Nc2ccccc2/C1=N\OCCC(O)CO (stereo not drawn),98%
5,Oc1c2ccccc2c2c3c(cccc13)N=N2,90%
6,COc1cccc(-c2cc(=O)c3ccccc3o2)c1N,117%
7,CNc1cc2c(Nc3cccc(Br)c3)ncnc2cn1,103%
8,O=[N+]([O-])c1ccc(-c2nc(-c3ccc(F)cc3)c(-c3ccncc3)[nH]2)cc1,112%
9,O=C(O)c1ccc2c3c1cccc3c(=O)n1c3ccccc3nc21,90%
10,CCN(CC)C(=O)c1ccc(Nc2nc(OCC3CCCCC3)c3nc[nH]c3n2)cc1,80%
11,CO[C@H]1C[C@@H]2CC[C@@H](C)[C@@](O)(O2)C(=O)C(=O)N2CCCC[C@H]2C(=O)O[C@H]([C@H](C)C[C@@H]2CC[C@@H](O)[C@H](OC)C2)CC(=O)[C@H](C)/C=C(\C)[C@@H](O)[C@@H](OC)C(=O)[C@H](C)C[C@H](C)/C=C/C=C/C=C/1C,91%
12,COc1cc2ncnc(Nc3ccc(O)c(Br)c3)c2cc1OC,89%
13,COc1cc2ncnc(Nc3ccc(NC(=O)c4ccccc4)cc3)c2cc1OC,108%
14,O=C(Nc1cccc(Nc2cc(Nc3cccc(C(F)(F)F)c3)ncn2)c1)C1CC1,103%
15,O=C1NC(=O)/C(=C/c2ccc3c(c2)OC(F)(F)O3)S1,106%
16,Ic1cccc(CSc2nnc(-c3ccncc3)o2)c1,98%
17,CCN(CC)CCCCN1c2ccccc2Oc2ccc(Cl)cc21,116%
18,CO[C@H]1[C@@H](OC)C[C@H](C)[C@@H](OC)C2=CC(=O)C=C(NC(=O)/C(C)=C/C=C/[C@H](OC)[C@@H](OC(N)=O)/C(C)=C/[C@@H]1C)C2=O,100%
19,C[C@@H](N)[C@H]1CC[C@H](C(=O)Nc2ccncc2)CC1,85%
20,CC(=O)O/N=C1\C(=C2\C(=O)Nc3cc(Br)ccc32)Nc2ccccc21,93%
21,CN(C)CCCn1cc(C2=C(c3c[nH]c4ccccc34)C(=O)NC2=O)c2ccccc21,110%
22,CC(C)n1cnc2c(NCc3ccccc3)nc(NCCCO)nc21,106%
23,CC(C)n1cnc2/c(=N/c3cccc(Cl)c3)nc(NCCO)[nH]c21,68%
